Experiment [1] can be described thus: compounds binding Alexa647 anti-His antibody – biochemical, small-molecule microarray, 635 nm fluorescence, artefact control for SMM control protein annotation, primary screen (AID 1128).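 Also: score merges feature fluorescence with signal-to-noise for each printed compound spot.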 Conditions: higher = more signal.
Experiment [2] relates to Human papillomavirus type 1a E7 protein (residues 1-88). As to the kind of experiment: HPV1a E7 small-molecule binders, primary screen, biochemical, small-molecule microarray, residues 1-88, 635 nm (AID 1129). Conditions: small-molecule microarray binding, fluorescence 635 nm; higher = more signal.
Experiment [3] deals with Focal adhesion kinase 1 (Homo sapiens) (UniProt Q05397). Description: PTK2 protein binding on printed compound slides – biochemical, small-molecule microarray, 635/667 nm fluorescence, BSA, DTT, primary screen (AID 1130).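 Also: composite of spot emission at 667 nm and signal to noise over triplicate slides.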 Conditions: 635 nm fluorescence, higher = more signal.
For experiment [4], the system named is Fibrinogen (Alexa647-labelled). As to the kind of experiment: Alexa647-fibrinogen binding to printed small molecules – biochemical, small-molecule microarray, 635/667 nm fluorescence, artefact control for SMM control-protein annotation, profiling panel (AID 1131).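 Also: z-score merges 667 nm fluorescence with per-spot signal-to-noise over triplicate slides.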 The conditions noted are these: fibrinogen-A647 binding fluorescence, higher = more signal.
The target of experiment [5] is Follistatin (Homo sapiens) (UniProt P19883). Description: FST protein binding to printed compounds – biochemical, small-molecule microarray, 635/667 nm fluorescence, primary screen (AID 1132). Conditions: 635 nm fluorescence, higher = more signal.
Experiment [6] deals with Fibroblast growth factor 2 (Homo sapiens) (UniProt P09038). As to the kind of experiment: basic fibroblast growth factor binding to printed compounds – biochemical, small-molecule microarray, 635/667 nm fluorescence, primary screen (AID 1133). The conditions noted are these: FGF2, fluorescence 635/667, higher = more signal.
Experiment [7] can be described thus: JC-1 mitochondrial potential readout, lung cancer cells – cell-based, A549, JC-1 fluorescence, basal, 24 h, 100 nL, profiling panel (AID 1138).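 Also: A549 lung adenocarcinoma cells under basal conditions with no added stimulus; test concentration not given here.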 The conditions noted are these: higher = more signal.
Experiment [8] relates to Lefty1. Description: Lefty1 protein binding to printed compounds – biochemical, small-molecule microarray, 635/667 nm fluorescence, primary screen (AID 1139). Conditions: fluorescence 635/667, higher = more signal.
In experiment [9] the test system is wheat germ agglutinin (Triticum aestivum), Alexa647-labelled. As to the kind of experiment: Alexa647-WGA lectin binding to printed small molecules – biochemical, small-molecule microarray, 635/667 nm fluorescence, artefact control for SMM control-protein annotation, profiling panel (AID 1140).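 Also: score merges 667 nm feature emission with signal to noise over triplicate slides.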 The conditions noted are these: WGA-A647 binding, 635 nm fluorescence, higher = more signal.

Experiment [10] addresses Luciferin 4-monooxygenase (Photinus pyralis) (UniProt P08659). Description: inhibition of purified Photinus pyralis luciferase – biochemical, luminescence, purified enzyme, 2006 set, primary screen (AID 1141).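 Also: cell-free assay with purified firefly luciferase at 100 ng per well in PBS; test concentration not given here.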 Conditions: purified firefly luciferase, SteadyGlo luminescence, 30 min; higher = more signal, called active from +8 up or from −8 down.
For experiment [11], the system named is Wnt5a (protein binding on small-molecule microarray). As to the kind of experiment: small molecules binding Wnt5a protein – biophysical, small-molecule microarray, 635/667 nm fluorescence, primary screen (AID 1142).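 Also: fluorescence read at 667 nm with signal to noise per printed feature.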 The conditions noted are these: 635 nm fluorescence, higher = more signal.
Experiment [12] is described as follows: ATP-based viability of Huh7 replicon cells – cell-based, CellTiter-Glo luminescence, basal, 48 h, cytotoxicity control for HCV replication inhibitor project, primary screen (AID 1143).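 Also: Huh7 hepatoma cells carrying a hepatitis C replication reporter with no stimulus; test concentration not given here.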 Conditions: higher = more signal, called active from +8 up or from −8 down.
The nature of experiment [13]: Pseudomonas biofilm growth suppression – PAO1 strain, BacTiter-Glo luminescence, LB-PBS, primary screen (AID 1144). Conditions: P. aeruginosa PAO1 biofilm, 12 h, higher = more signal.
Experiment [14] in a line: basal CRE-LacZ reporter activity in PC12 – cell-based, unstimulated, primary screen (AID 1145). Conditions: no forskolin, luminescence, 4.5 h, higher = more signal, called active from +8 up or from −8 down.
A short description of experiment [15]: forskolin-driven CRE-LacZ activity in PC12 – cell-based, CRE-LacZ reporter, forskolin-stimulated, primary screen (AID 1146).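 Also: PC12 cells with 6xCRE LacZ reporter stimulated by forskolin 10 µM; beta-galactosidase reporter signal reflecting CREB driven transcription.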 Conditions: luminescence, 4.5 h, higher = more signal, called active from +8 up or from −8 down.
The target in experiment [16] is Streptavidin (Streptomyces avidinii) (UniProt P22629). Description: compounds binding control protein streptavidin – biophysical, small-molecule microarray, 635/667 nm fluorescence, artefact control for SMM compound annotation, primary screen (AID 1147).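 Also: signal reflects streptavidin binding to arrayed compounds as a control protein.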 The conditions noted are these: higher = more signal.
A short description of experiment [17]: probe aInhba binding on compound microarray – biochemical, small-molecule microarray, 635/667 nm fluorescence, primary screen (AID 1148).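 Also: score merges 667nm spot fluorescence with signal-to-noise for antibody binding to printed compounds.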 The conditions noted are these: higher = more signal.
Experiment [18] deals with Torsin-1A (Homo sapiens) (UniProt O14656). As to the kind of experiment: TOR1A wild-type binding on microarray – cell lysate, small-molecule microarray, lysate, 635/667 nm, primary screen (AID 1149). The conditions noted are these: COS7 hTOR1A-WT lysate, 635 nm fluorescence, higher = more signal.
Experiment [19] has the same target. Description: torsin A mutant lysate binding on microarrays – cell lysate, small-molecule microarray, COS7 lysate, 635/667 nm fluorescence, primary screen (AID 1150).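 Also: score pools 667 nm emission and signal to noise measuring lysate protein binding.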 Conditions: COS7 hTOR1A mutant lysate, 635 nm fluorescence, higher = more signal.
Experiment [20] deals with Sonic hedgehog protein (Shh). As to the kind of experiment: Sonic hedgehog microarray binding compounds – biochemical, small-molecule microarray, 635/667 nm fluorescence, primary screen (AID 1151).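 Also: Shh protein binding to compounds spotted on small-molecule microarray slides; score combines spot fluorescence intensity with signal-to-noise across triplicate slides.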 Conditions: 635 nm fluorescence, higher = more signal.

Values joined by “and” are separate entries in the source; they are usually repeats but may differ in a detail not shown here. Identical values can stand only once. Active and inactive are the calls of the source. Unless noted, no rule for the calls is given here.

Focal adhesion kinase 1 (Homo sapiens), sequence (Q05397 whole entry, looked up): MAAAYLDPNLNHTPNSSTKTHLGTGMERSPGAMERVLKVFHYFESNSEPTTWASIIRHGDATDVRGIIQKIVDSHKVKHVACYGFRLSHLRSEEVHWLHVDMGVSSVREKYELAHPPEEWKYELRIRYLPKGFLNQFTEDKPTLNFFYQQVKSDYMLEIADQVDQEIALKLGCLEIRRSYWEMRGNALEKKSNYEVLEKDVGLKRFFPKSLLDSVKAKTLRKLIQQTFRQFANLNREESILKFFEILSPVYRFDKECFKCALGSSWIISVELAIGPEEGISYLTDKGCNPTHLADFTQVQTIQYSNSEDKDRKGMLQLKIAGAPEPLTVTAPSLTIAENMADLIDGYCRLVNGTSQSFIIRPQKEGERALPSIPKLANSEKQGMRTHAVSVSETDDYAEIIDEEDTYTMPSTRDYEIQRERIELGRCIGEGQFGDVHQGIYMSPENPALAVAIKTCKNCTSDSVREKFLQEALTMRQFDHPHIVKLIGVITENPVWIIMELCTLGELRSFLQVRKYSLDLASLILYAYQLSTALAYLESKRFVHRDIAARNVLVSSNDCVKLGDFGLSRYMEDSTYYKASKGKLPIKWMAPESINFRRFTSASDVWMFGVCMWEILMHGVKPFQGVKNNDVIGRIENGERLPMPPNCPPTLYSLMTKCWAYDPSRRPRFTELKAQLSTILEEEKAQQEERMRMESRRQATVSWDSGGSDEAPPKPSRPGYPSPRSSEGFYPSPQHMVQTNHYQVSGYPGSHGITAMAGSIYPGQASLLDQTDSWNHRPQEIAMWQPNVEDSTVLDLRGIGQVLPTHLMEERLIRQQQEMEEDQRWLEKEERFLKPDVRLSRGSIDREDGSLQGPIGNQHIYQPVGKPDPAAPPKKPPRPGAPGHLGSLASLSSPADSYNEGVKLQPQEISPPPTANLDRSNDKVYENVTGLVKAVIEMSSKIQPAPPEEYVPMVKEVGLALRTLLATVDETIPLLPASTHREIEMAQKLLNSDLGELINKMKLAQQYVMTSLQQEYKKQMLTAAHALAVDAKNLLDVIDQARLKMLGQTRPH
Fibroblast growth factor 2 (Homo sapiens), sequence (P09038 whole entry, looked up): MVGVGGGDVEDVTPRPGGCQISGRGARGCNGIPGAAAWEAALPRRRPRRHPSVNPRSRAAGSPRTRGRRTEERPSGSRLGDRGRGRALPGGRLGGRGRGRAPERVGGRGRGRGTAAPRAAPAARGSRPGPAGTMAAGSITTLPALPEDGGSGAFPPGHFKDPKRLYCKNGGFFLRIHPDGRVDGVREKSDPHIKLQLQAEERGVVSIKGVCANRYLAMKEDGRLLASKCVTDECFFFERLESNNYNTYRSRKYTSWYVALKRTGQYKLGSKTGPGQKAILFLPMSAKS
Follistatin (Homo sapiens), sequence (P19883 whole entry, looked up): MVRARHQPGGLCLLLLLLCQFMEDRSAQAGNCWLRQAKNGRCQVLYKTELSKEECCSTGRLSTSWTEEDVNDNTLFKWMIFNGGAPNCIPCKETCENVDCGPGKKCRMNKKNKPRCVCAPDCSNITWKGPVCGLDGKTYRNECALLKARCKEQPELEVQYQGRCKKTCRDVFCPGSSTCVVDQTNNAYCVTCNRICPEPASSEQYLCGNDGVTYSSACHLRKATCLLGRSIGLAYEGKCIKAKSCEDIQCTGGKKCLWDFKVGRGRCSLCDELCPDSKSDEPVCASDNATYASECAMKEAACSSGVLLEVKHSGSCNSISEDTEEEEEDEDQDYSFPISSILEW
Luciferin 4-monooxygenase (Photinus pyralis), sequence (P08659 whole entry, looked up): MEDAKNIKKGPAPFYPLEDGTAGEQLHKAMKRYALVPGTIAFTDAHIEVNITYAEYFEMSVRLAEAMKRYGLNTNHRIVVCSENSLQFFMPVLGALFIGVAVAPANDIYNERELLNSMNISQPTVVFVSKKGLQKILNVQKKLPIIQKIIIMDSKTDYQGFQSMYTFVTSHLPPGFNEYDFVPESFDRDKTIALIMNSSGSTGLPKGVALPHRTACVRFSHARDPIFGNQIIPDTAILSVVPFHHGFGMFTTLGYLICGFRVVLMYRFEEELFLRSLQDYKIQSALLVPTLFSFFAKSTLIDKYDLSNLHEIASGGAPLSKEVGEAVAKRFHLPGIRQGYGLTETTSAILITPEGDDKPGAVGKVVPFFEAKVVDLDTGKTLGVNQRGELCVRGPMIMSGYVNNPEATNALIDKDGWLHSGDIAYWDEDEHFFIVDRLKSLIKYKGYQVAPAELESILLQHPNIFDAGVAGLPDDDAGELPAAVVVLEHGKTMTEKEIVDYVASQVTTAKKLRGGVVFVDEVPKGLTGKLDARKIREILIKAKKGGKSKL
Streptavidin (Streptomyces avidinii), sequence (P22629 whole entry, looked up): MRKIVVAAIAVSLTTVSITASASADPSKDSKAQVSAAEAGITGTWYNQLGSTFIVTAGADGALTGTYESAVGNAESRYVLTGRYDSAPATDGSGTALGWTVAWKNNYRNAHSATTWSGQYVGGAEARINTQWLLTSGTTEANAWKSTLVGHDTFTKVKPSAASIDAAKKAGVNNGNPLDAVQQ
Torsin-1A (Homo sapiens), sequence (O14656 whole entry, looked up): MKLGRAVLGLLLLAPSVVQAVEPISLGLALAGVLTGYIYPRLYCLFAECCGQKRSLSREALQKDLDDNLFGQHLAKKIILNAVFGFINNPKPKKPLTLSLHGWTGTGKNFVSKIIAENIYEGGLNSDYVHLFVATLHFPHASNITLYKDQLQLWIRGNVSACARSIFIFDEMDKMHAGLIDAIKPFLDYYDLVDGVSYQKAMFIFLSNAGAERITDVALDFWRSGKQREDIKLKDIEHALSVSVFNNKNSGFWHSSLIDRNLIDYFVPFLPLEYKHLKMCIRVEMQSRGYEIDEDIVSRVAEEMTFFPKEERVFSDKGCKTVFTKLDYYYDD

With `O=C(NN=C1C[C@@H](O)[C@@H](O)[C@@H]2[C@@H]3C(=O)N(Cc4ccc5c(c4)OCO5)C(=O)[C@@H]3CC[C@H]12)OCc1ccccc1`, the composite z-score in [1] was -0.668; in [2], -0.429; in experiment [3] it was -0.0697; in experiment [4], -0.507; in [5] it was -1.07; in [6] it was -0.274. Moreover, the composite z-score in experiment [8] was -0.418; in experiment [9] it was -0.754; in experiment [11] it was 0.627; in experiment [16], -0.872; in experiment [17] it was -0.0245; in experiment [18] it was 2.05. Further, the composite z-score is 0.392 in experiment [19] and -0.858 in experiment [20]. Moreover, the z-score was -0.174 in experiment [7]; 0.0421 (inactive) in experiment [10]; 0.0294 (inactive) in experiment [12]; 1.54 (inactive) in experiment [13]; -1.29 (inactive) in experiment [14]; 0.383 (inactive) in experiment [15].
For `CCOC(=O)NN=C1C[C@@H](O)[C@@H](O)[C@@H]2[C@@H]3C(=O)N(Cc4ccccc4)C(=O)[C@@H]3CC[C@@H]12`, the composite z-score in [1] was 0.82; in experiment [2], 0.561; in experiment [3], -0.118; in [4], 0.669; in experiment [5] it was 0.408; in experiment [6], 0.371. The composite z-score in [8] is 0.665; in [9] it was 0.0775; in [11] it was -0.0099; in experiment [16], -0.199; in experiment [17] it was -0.178; in experiment [18], 0.832. Further, the composite z-score in experiment [19] was found to be 0.304; in experiment [20] it was 0.773. Further, the z-score in experiment [7] was -0.222; in [10], 0.66 (inactive); in [12], 0.162 (inactive); in experiment [13], -0.0519 (inactive); in experiment [14] it was 0.52 (inactive); in experiment [15] it was 0.0513 (inactive).
As to `CCOC(=O)[C@H](Cc1ccccc1)NC(=O)CCC1CC(OC(=O)NCc2cccc3ccccc23)CC2(CCCC(COC(=O)NCCCN3CCCC3=O)O2)O1` (stereo not given in full), the composite z-score amounted to 0.903 in [1]; 1.05 in experiment [2]; 0.222 in experiment [3]; 0.951 in [4]; 0.625 in [5]; 0.467 in [6]. In addition, the composite z-score in experiment [8] was 0.539; in experiment [9], 0.0826; in experiment [11], 0.0828; in experiment [16], 0.609; in experiment [17], -0.154; in experiment [18], 0.0655. Also, the values for the composite z-score in experiment [19] and in experiment [20] were 0.327 and 0.63, respectively. Further, the z-score in experiment [7] is 1.21; in experiment [10], 0.782 (inactive); in experiment [12], -0.486 (inactive); in experiment [13], -1.02 (inactive); in experiment [14], -0.072 (inactive); in experiment [15] it was 0.309 (inactive).
For `C[C@@]1([C@@H](NC(=O)Cc2ccccc2)c2ccc(-c3ccccc3)cc2)C[C@H]1C1CCCCC1`, the composite z-score in experiment [1] was 1.13 and 1.49 and 1.27; in experiment [2], 1.18 and 1.08 and 0.987; in experiment [3], 0.284 and 0.0485 and 0.83; in experiment [4], 0.666 and 0.314 and 0.934; in experiment [5], 0.153 and -0.222 and -0.138; in [6] it was -0.131 and -0.0451 and -0.355. For the same compound, the composite z-score is -1.08 and -1.06 and -0.0526 in experiment [8]; 1.04 and 0.829 and 1.15 in [9]; 1.42 and 1.03 and 0.799 in [11]; 2.11 and 0.863 and -0.261 in experiment [16]; 0.846 and 1.64 and -0.328 in experiment [17]; 0.0326 and 1.34 and 0.296 in experiment [18]. Besides, the composite z-score in experiment [19] was 0.621 and 0.522 and 0.821; in [20], -1.33 and -0.836 and -0.607. The z-score was -0.788 and 0.267 and 0.196 in experiment [7]; 0.393 (inactive) and 0.406 (inactive) and 1.92 (inactive) in experiment [10]; -4.75 (inactive) and -1.29 (inactive) and -1.07 (inactive) in experiment [12]; -0.411 (inactive) and -0.255 (inactive) and 0.378 (inactive) in [13]; -0.957 (inactive) and -0.185 (inactive) and -0.375 (inactive) in experiment [14]; -1.27 (inactive) and 0.614 (inactive) and 0.79 (inactive) in experiment [15].
Take `CN1C(=O)C2CC=C([C@H]3Oc4ccccc4S(=O)(=O)N4CCC[C@@H]34)CC2C1=O` (stereo not given in full): the composite z-score is 0.009 and -0.183 in experiment [1]; -0.984 and -0.409 in experiment [2]; 0.285 and 0.14 in experiment [3]; 0.0887 and -1.25 in experiment [4]; -0.375 and -0.417 in [5]; -0.19 and -0.132 in experiment [6]. Moreover, the composite z-score was -0.499 and 0.192 in experiment [8]; -0.213 and -1.39 in experiment [9]; -0.0808 and 0.53 in [11]; -0.0329 and -0.212 in experiment [16]; -0.0963 and -0.0874 in experiment [17]; -0.0871 and -0.296 in experiment [18]. In addition, the composite z-score in experiment [19] was 0.075 and -0.165; in [20] it was -0.306 and -0.272. Besides, the z-score was -0.719 and -0.239 in [7]; 0.156 (inactive) and 0.737 (inactive) in experiment [10]; 0.0836 (inactive) and -0.243 (inactive) in experiment [12]; -0.129 (inactive) and -0.419 (inactive) in experiment [13]; -1.32 (inactive) and -0.327 (inactive) in [14]; 0.123 (inactive) and 0.707 (inactive) in [15].
Regarding `COCn1c2ccccc2c2nnc(C(C)=O)nc21`, the composite z-score is 0.185 and -0.0618 in experiment [1]; -0.582 and -0.0453 in [2]; 0.0699 and -0.0566 in [3]; -0.0349 and 0.202 in [4]; 0.295 and 0.221 in [5]; 0.537 and 0.273 in [6]. Also, the composite z-score in experiment [8] was 0.419 and 0.53; in experiment [9], -0.114 and -0.144; in experiment [11], -0.122 and 0.0561; in [16] it was -0.121 and -0.232; in experiment [17], -0.274 and 0.0111; in experiment [18] it was 0.331 and 0.417. Besides, the composite z-score is -0.302 and 0.13 in [19]; 0.479 and 0.343 in experiment [20]. Besides, the z-score in [7] was -1.22 and -1.45; in [10], 0.891 (inactive) and 0.305 (inactive); in experiment [12] it was -2.71 (inactive) and -2.58 (inactive); in experiment [13], -0.843 (inactive) and -0.869 (inactive); in experiment [14], 0.11 (inactive) and -0.0732 (inactive); in experiment [15], 0.353 (inactive) and 0.754 (inactive).
As for `CC(C)=NO[C@@H](C)c1cc(-c2c(C)cc(C)cc2C)no1`, the composite z-score in [1] was 1.01; in experiment [2] it was -0.705; in experiment [3], 0.0218; in [4] it was -0.268; in experiment [5] it was 0.0215; in experiment [6] it was 0.0248. Besides, the composite z-score in [8] was 0.0782; in experiment [9], -0.418; in [11], -0.278; in experiment [16], 0.186; in experiment [17] it was -0.128; in [18], 0.0381. The composite z-score is -0.281 in experiment [19] and -0.104 in experiment [20]. Also, the z-score in experiment [7] is -0.114; in experiment [10], 0.389 (inactive); in experiment [12], -2.11 (inactive); in experiment [13] it was -1.37 (inactive); in [14], 1.49 (inactive); in experiment [15] it was -0.49 (inactive).
